# Screening results as filed in PubChem.
# The list is not random: actives were taken first. Their share in the collection is about 6.8%.
# NADH coupling = inhibition of NAD/NADH coupling enzymes, library profiling | IC50, µM (highest dose often 10 µM), for inactives: top-dose inhibition | AID 774 | coupled PK/LDH NADH assays, four targets | hit rate 0.02% among 65,000;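 active = single-dose screening hits from any of four coupled enzyme assays that gave an IC50 when retested across doses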;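 note: the DPM-DC format reads NADH fluorescence rather than 340 nm absorbance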
# Abs 340nm = absorbance at 340 nm | fold change at 10 µM | AID 708 | 65,000 tested, under 10 active | compound absorbance at 340 nm, fold over control;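 active = at 10 µM dose, initial 340 nm absorbance at least 2 fold that of control wells; inactive = change under 2 fold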;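 note: initial absorbance extrapolated from kinetic A340 decline of NADH oxidation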
# Autofluor 339 = intrinsic fluorescence of library compounds, ex339/em460 – biochemical, MLSMR library, data from DPM-DC assay, artefact control, profiling panel. compound autofluorescence, ex339/em460 nm, NADH buffer; active compounds read high; 1 = no-compound wells, NADH background. hit rate 5.5% among 65,000. fluorescence fold increase at 10 µM. AID 709;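 active = at 10 µM, mean starting fluorescence two-fold or more over control wells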;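 note: signal is the first read of a kinetic run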
# PMK inhibit = blocks S. pneumoniae phosphomevalonate kinase | purified PMK, PK/LDH-coupled NADH absorbance 340 nm | inhibition, % at 10 µM | hit rate 0.49% among 65,000;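 active = top-ranked compounds by inhibition in the single 10 µM screen, taking a fixed number of the strongest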;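 note: 0% = full reaction with DMSO carrier and 100% = background rate without enzyme reaction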
# MK inhibit = S. pneumoniae mevalonate kinase inhibition; hit rate 0.48% among 65,000; AID 555; inhibition, % at 10 µM; purified MK, PK/LDH-coupled NADH absorbance 340 nm;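 active = ranked among the strongest by inhibition in the single 10 µM screen, a fixed top-ranked set picked for dose follow-up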
# DPM-DC inhibit = S. pneumoniae DPM-DC inhibition; AID 556; calls only at 10 µM; purified DPM-DC, PK/LDH coupled NADH fluorescence; hit rate 0.49% among 65,000;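 active = the 320 compounds with the highest percent inhibition in the single-dose primary screen, excluding strongly autofluorescent ones, cut at about 32% in these data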;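 note: kinetic rate of NADH fluorescence loss reporting ADP formed by the decarboxylase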
# An asterisk follows results filed as active; i = inactive; / = no result shown; + = active, no number.
SMILES,NADH coupling,Abs 340nm,Autofluor 339,PMK inhibit,MK inhibit,DPM-DC inhibit
CCn1c(SCC(=O)Nc2ccc(NC(C)=O)cc2)nnc1C1CC1,10.0%,0.98,1.09,19.0,7.0,i
CCOc1ccc2[nH]c(=O)c(CN(C(=O)N3CCOCC3)C3CC3)cc2c1,7.0%,1.06,3.77*,14.0,0.0,/
COc1ccc2[nH]c3c(c2c1)CCn1c-3nc2ccccc2c1=O,5.0%,1.15,2.24*,0.0,9.0,/
CCOC(=O)c1nc2sc(C)c(C)c2c(=O)[nH]1,12.0%,1.11,3.68*,14.0,10.0,/
NC(=O)C1CCN(C(=O)c2cc(S(=O)(=O)N3CCOCC3)c(Cl)cc2Cl)CC1,5.0%,1.01,1.11,10.0,1.0,i
CCOC(=O)c1[nH]c2ccc(OC)cc2c1NC(=O)c1nonc1C,9.0%,1.02,1.1,15.0,12.0,i
COC(=O)CC(=O)CSc1nc(C)cc(C)c1C#N,5.0%,1.09,3.77*,8.0,2.0,/
Cc1ccc(NC(=O)COC(=O)c2ccn(C)n2)cc1,2.0%,0.99,1.02,11.0,9.0,i
O=C(Nc1ccc(Cl)c(C(F)(F)F)c1)C1CCCN(S(=O)(=O)c2cnc[nH]2)C1 (stereo not drawn),7.0%,0.98,1.05,15.0,6.0,i
CCN(CC)CCn1cnc2c([nH]c3cccc(OC)c32)c1=O,9.0%,1.04,3.73*,12.0,6.0,/
CCC(=O)N/C(=N/c1nc(C)cc(C)n1)Nc1cccc(OC)c1,6.0%,1.03,1.09,11.0,6.0,i
Cc1cc2oc(C(=O)NC3CCS(=O)(=O)C3)c(C)c2cc1C (stereo not drawn),3.0%,1,1.09,1.0,5.0,i
CC(C)CNS(=O)(=O)c1ccccc1C(=O)N1CCCCC1,4.0%,1,1.13,5.0,8.0,i
O=c1[nH]c2cc3c(cc2cc1C(c1nnnn1CC1CCCO1)N1CCCC1)OCO3 (stereo not drawn),11.0%,1.09,4.79*,13.0,9.0,/
COCCNC(=O)c1cc2c(-c3ccccc3F)nn(C)c2s1,7.0%,0.98,2.03*,13.0,12.0,i
O=C(OCc1c(Cl)cccc1Cl)c1cccnc1,3.0%,1.05,1.11,1.0,7.0,i
COc1ccc(OC)c(-n2c(N)c(C(=O)NCC3CCCO3)c3nc4ccccc4nc32)c1 (stereo not drawn),0.0%,1.07,2.1*,0.0,0.0,/
c1nc(NCCN2CCOCC2)c2sc3nc(N4CCOCC4)c4c(c3c2n1)CCC4,5.0%,1.23,2.29*,0.0,10.0,/
Cc1nc(NCc2ccco2)c2c3c(sc2n1)CCC3,2.0%,1.03,1.12,1.0,4.0,i
CC(OC(=O)c1cc(=O)[nH]c2ccccc12)c1ccccc1 (stereo not drawn),10.0%,1.14,1.95,10.0,14.0,i
CCCCOc1ccc(NC(=O)CSc2nnnn2C)cc1,3.0%,0.99,1.17,0.0,8.0,i
CCOC(=O)N1CCC(NC(=O)c2cc3c(-c4ccc(Cl)cc4)nn(C)c3s2)CC1,8.0%,1.14,2.14*,10.0,6.0,/
Cc1cc(=O)[nH]c(/N=C(\N)Nc2cccc3ccccc23)n1,22.0%,1.04,1.06,19.0,9.0,+
C=CCn1cnc2c(c1=O)c1nc3ccccc3nc1n2Cc1ccccc1,15.0%,1.02,2.98*,15.0,7.0,i
Clc1ccccc1-c1nnc2sc(-c3ccc4c(c3)OCO4)nn12,17.0%,1.04,2.59*,11.0,20.0,i
Cc1cc(NC(=O)c2ccccc2-c2ccccc2C(=O)O)no1,9.0%,1.04,1.07,20.0,1.0,i
CCOc1ccccc1-c1nc(C(N)=O)c2[nH]c(=O)n(-c3ccc(F)cc3)c2n1,12.0%,1.07,2.14*,13.0,10.0,/
CC(C)Cn1c(N)c(C(=O)NCCN2CCOCC2)c2nc3ccccc3nc21,5.0%,0.99,2.93*,7.0,12.0,/
COc1ccc(Oc2coc3cc(OC(=O)N4CCOCC4)ccc3c2=O)cc1,3.0%,1.06,1.1,5.0,5.0,i
CC1CCCN(C(=O)CSCC(=O)N=c2sc3ccccc3n2C)C1 (stereo not drawn),0.0%,1.12,1.1,0.0,0.0,i
